# Compound activity as filed in PubChem.
# Hits are enriched below; roughly 8.9% of the tested compounds scored in any of these assays.
# KB-3-1 tox – kills parental KB-3-1 adenocarcinoma cells | KB-3-1 viability, CellTiter-Glo ATP luminescence, 72 h | Potency, µM (highest dose often 46.1 µM), most hits filed as cytotoxic | actives 1.4% (n = 400,000) | AID 1347075; note: potency is the fitted concentration of half-maximal effect; % is set by controls: 0 for no effect and ±100 for the full control effect; nearly all actives have a fitted effect of over 60% in size
#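 Screening of KB-3-1 cells (DMEM, 10% FBS, phenol-red free) ran from lowest to highest compound concentration; after 72 h at 37 °C viability was read luminescently and curves fitted.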
# DRD3 agonist – D3 dopamine receptor (human) agonism; P35462; D3R DiscoveRx beta-arrestin cells, luminescence, 90 min; max activation, %; actives 0.58% (n = 410,000); in the data active = max activation above about 30%; note: 0% is about no effect
# Target sequence (P35462 whole entry, looked up): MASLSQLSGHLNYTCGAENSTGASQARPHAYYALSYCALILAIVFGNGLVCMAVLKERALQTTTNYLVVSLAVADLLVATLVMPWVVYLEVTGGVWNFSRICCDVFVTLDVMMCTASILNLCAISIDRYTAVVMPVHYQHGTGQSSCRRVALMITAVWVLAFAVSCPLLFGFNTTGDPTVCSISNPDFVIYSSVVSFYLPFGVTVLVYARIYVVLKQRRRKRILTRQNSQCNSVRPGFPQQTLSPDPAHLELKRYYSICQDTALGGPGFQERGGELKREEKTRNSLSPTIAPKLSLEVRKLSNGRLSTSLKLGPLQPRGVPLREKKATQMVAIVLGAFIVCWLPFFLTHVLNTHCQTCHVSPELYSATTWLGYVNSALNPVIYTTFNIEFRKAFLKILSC
#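 Cells at 1500/well, incubated overnight, then treated with pinned compounds (dopamine as control) for 90 min at 37 degrees C. DiscoveRx reagent added for 30 - 60 minutes at room temperature; luminescence read.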
# DRD3 antagonist – blocks the human D3 dopamine receptor | AID 652054 | max response, negative = inhibition, % | D3R cells, DiscoveRx beta-arrestin luminescence, antagonist mode; hits give low values | actives 2.5% (n = 360,000); in the data active = max response below about -50%; inconclusive = no clear call, values can overlap the other calls; note: % is set by controls: 0 for no effect and ±100 for the full control effect
#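 Cells expressing the human receptor were seeded at 1500 cells/well, incubated overnight at 37 degrees C in 5% CO2, then exposed to library compounds with dopamine controls for 90 minutes at 37 degrees C before luminescent detection.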
# KB-V1 MDR tox – KB-V1 MDR subline cytotoxicity; AID 1347076; actives 3.4% (n = 400,000); KB-V1 MDR cells viability, CellTiter-Glo, 72 h; Potency, µM (doses to about 46.1 µM), usual class: cytotoxic; note: potency is the fitted concentration of half-maximal effect; % is set by controls: 0 for no effect and ±100 for the full control effect; nearly all actives have a fitted effect of over 60% in size
#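 Following 72 h at 37 degrees C with compound, KB-V1 cell viability was read by CellTiter-Glo luminescence, medium being phenol-red-free DMEM plus 10% FBS; concentration-response parameters came from normalized, curve-fitted qHTS data.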
# SW480 rereplic – induces DNA re-replication in SW480 colon adenocarcinoma cells; Potency, µM (highest dose often 46.1 µM), inactives show at the highest dose re-replication activation, most hits filed as activators; actives 1.8% (n = 340,000); SW480 DNA re-replication, Hoechst DNA content imaging, 48 h; note: potency is the fitted concentration of half-maximal effect; % of control where 0% means no effect; nearly all actives have a fitted effect of over 55% in size
#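 Hoechst fluorescence of nuclei (405 nm excitation, 500-530 nm emission) measured by plate-scanning imager after 48 hr compound exposure at 37 C; re-replication scored as increased number of nuclei with elevated intensity.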
# MCF10A rereplic – induces DNA re-replication in MCF 10a normal breast cells. AID 624296. MCF 10A DNA re-replication, Hoechst nuclear intensity, 48 h. Potency, µM (highest dose often 46.1 µM), without a hit: top-dose activity, positive = re-replication, actives largely listed as activators. actives 2.9% (n = 350,000); note: potency is the fitted concentration of half-maximal effect; % of control where 0% means no effect; nearly all actives have a fitted effect of over 50% in size
# Active calls of the source: *; i = inactive; u = inconclusive; x = no result given; [ ] = another dose, or the depositor's remark. Unless noted, calls come from the whole dose curve; as a rule, active = well fitted curve in the direction sought with a large enough effect; inconclusive = small, poorly fitted or top-dose-only effect, or another doubt; inactive = no such curve, though single readings can be large; an effect the other way counts as inactive or inconclusive.
SMILES,KB-3-1 tox,DRD3 agonist,DRD3 antagonist,KB-V1 MDR tox,SW480 rereplic,MCF10A rereplic
OCCNCCNCc1ccccc1OCc1ccccc1,i,-5.4,-6.6,i,20.6µM*,2.7%
O=C(N/C(=C/c1ccc(Br)cc1)C(=O)N1CCCC1)c1ccccc1F,i,0.1,9.7,i,-3.9%,-3.4%
CC(=O)Nc1ccc(Nc2ncnc3c2cnn3-c2ccccc2)cc1,u,-8.6,30.8,u,-1.7%,24.2%
COC(=O)CSc1nnc2n1C(C)(C)Cc1ccccc1-2,i,-2.3,16.2,i,-0.6%,4.8%
CC1CC(C)CN(C(=O)C2CCCN(S(=O)(=O)c3cnc[nH]3)C2)C1 (stereo not drawn),u,8.7,12.6,i,-14.5%,-2.4%
O=c1c2ccccc2cnn1Cc1ccc(Cl)c(Cl)c1,i,-4.4,4.1,u,5.0%,1.5%
O=C(Nc1ccc2c(c1)OCCO2)C(CCc1ccccc1)N(Cc1ccccc1)Cc1ccccc1 (stereo not drawn),i,-2.3,0.0,i,x,x
CC(OC(=O)c1ccc(C(C)(C)C)cc1)C(=O)NC1CCCCC1C (stereo not drawn),i,2.6,-1.9,i,6.2%,7.1%
COc1cc(N=Nc2ccc(C)cc2S(N)(=O)=O)c(C)cc1N,i,-15.2,-3.2,i,-5.7%,-36.7%
Cc1cccc(C)c1-n1nnnc1C(c1ccnc2ccccc12)N1CCN(CC(=O)NC(C)C)CC1 (stereo not drawn),i,-6.4,-17.9,i,x,x
COc1ccc(CCNC(=O)c2cc3c(=O)n4ccccc4nc3n(CCN3CCOCC3)c2=N)cc1,i,2.7,29.7,i,23.1µM*,20.6µM*
COc1ccc(NC(=O)CSc2nnc(-c3ccccc3Cl)n2Cc2ccco2)c(OC)c1,i,-6.9,3.2,i,15.2%,3.8%
COc1ccc(NS(=O)(=O)c2cc(C)ccc2OC)cc1OC,i,9.9,-58.0*,i,0.3%,-2.2%
CCn1c(SCC(=O)c2ccccc2)nnc1-c1cc2cc(Br)ccc2o1,u,2.7,68.7,18.4µM*,7.7%,u
Cc1ccc(S(=O)(=O)c2cccc(S(=O)(=O)N3CCCC3)c2)cc1S(=O)(=O)N1CCCC1,20.6µM*,9.7,13.8,2.59µM*,-0.9%,13.0%
Cc1ccc(C)c(N(C(=O)c2csnn2)C(C(=O)NC2CCCC2)c2ccncc2)c1 (stereo not drawn),i,0.0,11.9,i,0.1%,-3.2%
CN(C1CCCCC1)S(=O)(=O)c1ccc(S(=O)(=O)N(CC(=O)Nc2ccccc2)C2CC2)cc1,i,-14.4,15.8,i,3.66µM*,12.5%
COc1ccc(NC(=O)CN(C)C(=O)c2cc(-c3ccc(Cl)cc3)nc3ccccc23)cc1,i,4.5,9.5,u,8.7%,18.4µM*
CCN(CC)S(=O)(=O)c1cc(NC(=O)CNc2cccc(S(=O)(=O)N3CCCC3)c2)ccc1C,2.91µM*,-1.8,8.1,20.6µM*,-1.6%,26.1%
COc1ccc(NC(=O)CC(=O)Nc2ccc(OC)cc2OC)c(OC)c1,i,20.7,17.8,20.6µM*,-9.9%,12.0%
O=C(Nc1ccc2c(c1)CCC2)c1ccc(Br)o1,i,-15.3,0.0,i,-1.3%[9.22 µM],20.6µM*
Cc1ccc(NCN2C(=O)C(=O)c3ccccc32)nc1,u,-50.2,-64.1*,i,u,u
Cc1cccc(NC(=O)Nc2ccc(S(N)(=O)=O)cc2)c1,i,3.3,6.5,u,-2.6%,2.5%
O=C1NC(=S)S/C1=C/c1ccc(N2CCOCC2)o1,i,2.6,-21.0,i,u,u
CCOc1ccccc1C(=O)NC1CC2CCCC(C1)N2Cc1ccc(C)cc1 (stereo not drawn),i,-11.9,-80.3*,u,-1.4%,u
SMILES,KB-3-1 tox,DRD3 agonist,DRD3 antagonist,KB-V1 MDR tox,SW480 rereplic,MCF10A rereplic
Cc1ccccc1Cn1cc(S(=O)(=O)c2ccc(Cl)cc2)c(=O)c2cc3c(cc21)OCO3,i,-12.7,x,i,x,x
Cc1cc(Cl)ccc1OCC(=O)N(Cc1ccco1)Cc1ccccc1F,x,-7.0,x,x,x,x
O=C1C=CC(=Nc2ccc(F)cc2)O1,i,-13.0,0.0,u,u,18.4µM*
FC(F)(F)c1cc(-c2cccc(Br)c2)nc2ncnn12,i,-3.4,x,i,x,x
COc1ccccc1NC(=O)c1sc2nc(-c3ccco3)ccc2c1N,i,3.7,6.6,i,29.3%,14.6µM*
COc1ccc(NC(=O)C(C)n2nc(-c3ccc(C)c(C)c3)ccc2=O)cc1OC (stereo not drawn),i,9.4,x,i,x,x
CN(Cc1ccccc1)C(=O)Nc1ccc(Cl)cc1,i,-4.4,-0.5,i,-23.2%,4.1%
C[C@H](CO)N1C[C@H](C)[C@H](CN(C)S(=O)(=O)c2cn(C)cn2)Oc2ccc(NC(=O)Nc3ccc(C(F)(F)F)cc3)cc2CC1=O,4.11µM*,-5.1,u,u,u,u
CCCCNc1cc(NC(C)=O)cc2cc(OC)c(OC)cc12,i,53.3*,-74.9*,i,2.0%,0.6%
COc1ccc(OC)c(CCNC(=O)Cn2nc(C)c3c(C)n(-c4ccc(C)cc4)nc3c2=O)c1,u,-3.8,-1.7,8.2µM*,-23.8%,-1.8%
COc1ccccc1C1c2c(-c3ccc(Cl)cc3)n[nH]c2C(=O)N1c1ccc(C)cc1 (stereo not drawn),i,1.9,x,25.9µM*,x,x
C=C(CC[C@@H](C)[C@H]1CCC2[C@]1(C)CC[C@]13C[C@@]14CCC(OC(=O)/C=C/c1ccc(O)c(OC)c1)C(C)(C)[C@@H]4CC[C@@]23C)C(C)C (stereo partly drawn),x,x,x,x,1.1%,11.6%
O=[N+]([O-])c1ccc(CN2CC(N3CCN(CCO)CC3)CS2(=O)=O)cc1 (stereo not drawn),i,-10.9,0.0,i,x,x
O=C(Nc1ccccc1-c1nnc(SCc2ccccc2Cl)o1)c1ccccc1,i,-17.9,23.7,14.6µM*,4.1%,u
CC1(C)Cc2c(sc3ncnc(NNC(=S)NCc4ccccc4)c23)CO1,5.17µM*,-1.2,-2.5,u,3.66µM*,3.26µM*
CCN(Cc1ccccc1)Cc1c(F)cccc1F,i,-11.7,-13.1,i,-6.2%,1.0%
Fc1ccc(CNc2ncccn2)cc1,i,0.0,13.4,i,-8.2%,-11.4%
COc1ccc(C2NC(=S)N3C(c4ccc(OC)c(OC)c4)NC(=S)N23)cc1OC (stereo not drawn),x,0.3,x,x,x,x
COc1ccc(C(=O)c2cn(Cc3cccc(C)c3)c3cc4c(cc3c2=O)OCO4)cc1,i,6.6,x,i,x,x
Cc1ccc(NC(=O)c2cc(C(=O)c3cc(Cl)ccc3O)cn(-c3ccc(C)cc3)c2=O)cc1,u,-3.2,8.2,18.4µM*,15.6%,11.1%
CCOc1ccccc1OCCOc1ccccc1OC(C)C,i,2.1,8.1,i,0.5%,0.1%
